Hit rate of the full screen: of about 1,400 compounds, about 50 (4%) were called active.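 How the source made its calls: active means fitted curve reaches 30% CPE protection at or below the top valid dose, with every test run called active; inconclusive means test runs disagree, some active and some not; inactive means every test run inactive, including effects in the wrong direction.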 A selection follows. Entries with a potency or affinity are not part of this list.
Experiment: Dengue virus 2 cytopathic effect protection, dose response, BHK-21 cells, ATP luminescence, cherry-pick (AID 687031)
Conditions: BHK-21 DENV2 CPE protection, 5 d; series mostly up to 19.5 µM

outcome, inactive:
Cc1ccc(-c2nc(N3CCN(C)CC3)c3ccccc3n2)cc1, COc1ccc(/C=N/NC(=O)c2nc(-c3ccccc3)n(-c3ccccc3)n2)cc1OC, CCCNC(=O)C[C@H]1CC[C@@H]2[C@H](COC[C@H](O)CN2C(=O)CC)O1, CCNC(=O)C[C@H]1CC[C@H]2[C@@H](COC[C@H](O)CN2C(=O)c2cccnc2)O1, Cc1ccc(SCCN2CCC(NC(=O)OCc3ccccc3)CCC2=O)cc1 (configuration not stated), Cc1ccc(S(=O)(=O)Nc2ccc3c(c2)C(=O)N([C@@H](C)CO)C[C@@H](C)[C@H](CN(C)S(=O)(=O)c2ccc(Cl)cc2)OCCCC[C@@H](C)O3)cc1, CCc1cc(=O)oc2cc(OCC(=O)NC3CC(C)(C)NC(C)(C)C3)ccc12, Cc1cc(OCC(=O)NC2CC(C)(C)NC(C)(C)C2)c(C)cc1Br, CC1(C(=O)NCc2ccccc2)CN(S(C)(=O)=O)CC(=O)N1CCc1ccc(O)cc1 (configuration not stated), CC(C)CC1NC(=O)c2ccccc2-n2c1nc1ccccc1c2=O (configuration not stated), Cc1ccc(S(=O)(=O)N(C)CC(=O)Oc2ccc(-c3nnco3)cc2)cc1, N#Cc1cc2cc3c(cc2nc1Cl)OCCO3, CCN(CC)C1CCN(Cc2c(C(=O)N3CCCCCCC3)nc3ccc(Cl)cn23)C1 (configuration not stated), O=C(CN1CCc2cc3c(cc2C1)OCCCO3)Nc1ccccc1, CN(C)CCCNc1cc(O)c2ncccc2c1, C/C=C/c1ccc([C@@H]2[C@@H](CO)N(C(C)=O)[C@@H]2CNC(=O)CC2CC2)cc1, O=C(NCC1CC1)c1onc(CSc2ccc(F)c(F)c2)c1C(=O)NCC1CC1, COc1cc(C)nc(N2CCC(C(=O)NCC3CCCO3)CC2)n1 (configuration not stated), O=C(NCCS(=O)(=O)N1CCN(c2ccccc2)CC1)C1CC1, O=C(CCc1nnc(Cc2c[nH]c3ccccc23)o1)NCCC1CCCCO1 (configuration not stated), COc1ccc(S(=O)(=O)N2CCCCC2c2cc(C(=O)Nc3ccccc3)no2)cc1 (configuration not stated), COC(=O)N1CCCCC1c1cc(C(=O)Nc2ccccc2Cl)no1 (configuration not stated), Cc1ccc([C@H]2C[C@@H](n3cc(-c4ccc(F)cc4)nn3)[C@H](O)CN2C(=O)c2cccs2)cc1, CCC(=O)N1CC[C@@H]2[C@@H](CO)Nc3ccc(-c4ccc(OC)cc4)cc3[C@@H]21, O=C(NCc1ccccc1)c1ccccc1, O=C(O)c1ccc(CNC(=O)C2CCCN2C(=O)OCc2ccccc2)cc1 (configuration not stated), Cc1ccc(OCc2nnc(SCc3cc(=O)[nH]c4ccccc34)n2-c2ccccc2)cc1
